# An excerpt weighted towards active compounds, which were near 2.3% of everything screened.
# GLD-1 TGE inh = GLD-1/TGE RNA complex disruptors, primary screen, biochemical, fluorescence polarization | inhibition, % at 5.96 µM | 0.44% of 320,000 active | purified GLD-1 + fluorescein TGE RNA | Female germline-specific tumor suppressor gld-1 (Caenorhabditis elegans), Q17339;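 active = percent inhibition above a per-plate cutoff, the plate mean of test compounds plus 3 SD, cut at about 30% in these data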;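 note: 0% = DMSO wells with GLD-1 and probe and 100% = wells lacking GLD-1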
# Bcl-xL primary = inhibitors of human Bcl-xL, primary screen, biochemical, fluorescence polarization, HTS | Bcl-2-like protein 1 (Homo sapiens), Q07817 | GST-Bcl-xL / FITC-Bim BH3 peptide fluorescence polarization | inhibition, % at 10.9 µM | 0.7% of 320,000 active;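 active = inhibition above the mean of all tested compounds plus 3 SD, cutoff set per campaign, cut at about 30% in these data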;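 note: 0% = DMSO wells and 100% = unlabeled Bim-BH3 peptide competitor; inhibitors lower millipolarization by displacing the labeled peptide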
# Target sequence (Q07817 whole entry, looked up): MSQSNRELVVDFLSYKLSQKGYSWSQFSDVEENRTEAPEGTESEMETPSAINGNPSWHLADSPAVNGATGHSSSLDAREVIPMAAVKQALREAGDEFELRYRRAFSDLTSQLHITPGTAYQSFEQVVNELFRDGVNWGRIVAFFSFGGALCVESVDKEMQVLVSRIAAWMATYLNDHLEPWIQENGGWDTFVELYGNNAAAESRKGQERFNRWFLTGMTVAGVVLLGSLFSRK
# Mcl1-Noxa inh = Mcl-1/Noxa binding inhibitors, primary screen, biochemical, TR-FRET, 1536-well; 1.5% of 220,000 active; inhibition, % at 21.7 µM; TR-FRET Mcl-1/Noxa peptide binding, 2 h; AID 1022, 2008;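 active = compounds that cut the protein-peptide binding signal by more than 50% relative to plate controls in a single-dose test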;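 note: His-tagged Mcl-1 with rhodamine Noxa BH3 peptide and terbium anti-His antibody; 0% = Mcl-1 plus Noxa peptide wells and 100% = peptide-only wells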
# Mcl1 Bid PPI = Mcl-1/Bid binding inhibitors, primary screen, biochemical, TR-FRET, 1536-well; inhibition, % at 21.7 µM; Induced myeloid leukemia cell differentiation protein Mcl-1 (Homo sapiens), Q07820; 0.97% of 220,000 active; TR-FRET Mcl-1/Bid-Dy647 peptide binding;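 active = compounds that cut the binding signal by more than half at the single screening dose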;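 note: His-tagged Mcl-1 with europium anti-His antibody binding Bid BH3 peptide; 0% = Mcl-1 plus peptide wells and 100% = peptide-only wells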
# MCL1-BIM inh = inhibitors of MCL1 binding to BIM-BH3, primary screen, biochemical, fluorescence polarization; Induced myeloid leukemia cell differentiation protein Mcl-1 (Homo sapiens), Q07820; inhibition, % at 10.9 µM; 0.68% of 320,000 active; GST-MCL1 / FITC-Bim-BH3 fluorescence polarization;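 active = inhibition above the mean inhibition of all tested compounds plus 3 SD, set per campaign, cut at about 40% in these data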;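 note: 0% = DMSO wells and 100% = unlabeled Bim-BH3 peptide control; higher means more loss of mP so more displacement of Bim peptide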
# Bim-Mcl-1 = inhibitors of Bim peptide binding to Mcl-1, primary screen, biochemical, bead-based flow cytometry, multiplex. Bim peptide-Mcl-1 binding. 0.1% of 190,000 active. inhibition, % at 10 µM. Induced myeloid leukemia cell differentiation protein Mcl-1 (Homo sapiens), Q07820; in the data active = inhibition above about 40%;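 note: 0% = no compound tracer wells and 100% = peptide blocker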
# An asterisk follows results filed as active; nt = not tested or not shown.
SMILES,GLD-1 TGE inh,Bcl-xL primary,Mcl1-Noxa inh,Mcl1 Bid PPI,MCL1-BIM inh,Bim-Mcl-1
CC(C)OCCCn1c(-c2ccco2)nc2nc3ccccc3nc21,14,35*,23,-11,25,0
O=C(Nc1cccc(S(=O)(=O)N2CCCCC2)c1)C1CCCN1S(=O)(=O)c1ccccc1F (centres undefined),1,5,nt,nt,12,nt
S=C(NC1CCCCC1)N1CCn2cccc2C1c1cccnc1 (centres undefined),-5,-3,63*,-28,-3,-1
c1coc(-c2ccnc3nc(-n4cccc4)nn23)c1,-7,5,62*,8,18,-4
CC1(C)CC(=O)C/C(=N/NC(=O)COc2ccc(Cl)cc2Cl)C1,23,5,-16,-36,15,nt
N#CC(C#N)=C(N)CSc1cccc[n+]1[O-],16,30*,-11,-28,31,0
O=c1n(S(=O)(=O)c2cccc3cccnc23)c2ccccc2n1S(=O)(=O)c1cccc2cccnc12,-1,2,10,91*,-1,-6
O=C(Nc1ccc2oc(=O)ccc2c1)c1ccc(-c2cccc([N+](=O)[O-])c2)o1,9,-14,70*,80*,24,nt
O=C(COC(=O)c1cncc(Br)c1)NC12CC3CC(CC(C3)C1)C2,3,nt,nt,nt,nt,nt
O=C(O)CC12CC3CC(C1)CC(n1ncc(NCc4ccc(F)cc4Cl)c(Cl)c1=O)(C3)C2,3,1,-5,-12,-3,2
CS(=O)(=O)c1ccc(-c2csc(-c3cccnc3)n2)cc1,-2,31*,nt,nt,5,nt
CC(C)Nc1nnc(SCC(=O)Nc2ccc3c(c2)C(=O)c2ccccc2C3=O)s1,10,24,78*,-17,14,3
O=C(OCC(=O)N1CCCC1=O)c1ccc(Cl)cc1[N+](=O)[O-],2,2,nt,nt,1,nt
O=C(Cn1c(=O)cnc2ccccc21)Nc1cccc(S(=O)(=O)N2CCOCC2)c1,-4,-1,nt,nt,-4,nt
N=C1S/C(=C\c2ccc(-c3ccccc3C(=O)O)o2)C(=O)N1c1ccc2c(c1)OCO2,nt,nt,60*,0,nt,3
O=C(COC(=O)c1cc(-c2ccco2)nc2ccccc12)NCc1ccc2c(c1)OCO2,10,11,76*,22,16,1
COc1ccccc1N1N=C(c2ccc([N+](=O)[O-])cc2)CC1c1ccccc1 (centres undefined),-2,56*,nt,nt,38,nt
O=C(O)c1ccc(-c2ccc(/C=C3\NC(=O)N(Cc4ccc(Cl)cc4)C3=O)o2)cc1Cl,nt,nt,56*,6,nt,2
O=C(Cn1cnc2scc(-c3ccccc3)c2c1=O)NCc1ccco1,3,7,51*,-59,8,-3
O=C(Cc1cccs1)NCc1cc(Cl)cc(Cl)c1,1,1,nt,nt,0,nt
CC1(C)CC(=O)C/C(=N\NC(=S)NCc2ccccc2)C1,0,3,11,-54,15,2
O=C1/C(=C\c2cccnc2)Sc2ccccc21,16,28,19,-9,37,0
COC(=O)COc1ccc(S(=O)(=O)NCc2ccccn2)cc1,-3,-12,nt,nt,0,nt
Oc1cccc(Nc2nc(O)c(/C=C3\C=Nc4ccccc43)s2)c1,-113,-61,62*,-55,-107,nt
CCOC(=O)C1CCCN(C(=O)Cn2sc3nc(C)cc(C)c3c2=O)C1 (centres undefined),4,2,57*,-22,1,-5
CCOC(=O)N1CC=C2C(C#N)=C(N)C(C#N)(C#N)[C@H](c3ccc(OCC)c(OCC)c3)[C@H]2C1,9,9,15,-29,3,0
CC(C)(C)OC(=O)N/N=C/c1cc(N=Nc2ccccc2)ccc1O,3,0,5,-4,3,-6
COc1ccc(CCNC(=O)C2CC3Cn4c(nc5ccccc54)C3N2c2ccccc2)cc1 (centres undefined),3,10,nt,nt,8,nt
Cc1ccc(Cn2c(=N)n(CC(O)COc3ccccc3)c3ccccc32)cc1 (centres undefined),-1,5,17,-6,2,0

# Source: PubChem
